Our source for the Potency, outcome and activity change, positive = activation values is PubChem BioAssay (Tox21).

A short description of assay [1]: qHTS assay to identify small molecule antagonists of the estrogen related receptor (ERR) signaling pathway from Tox21 library - cell viability counter screen (AID 1224834). Note: nearly all actives have a fitted effect of over 30% in size. Put shortly:
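CellTiter-Fluor fluorescence, read after 30 min at 37 C, measures viability of ERR cells. Cells plated at 2,000/well and incubated 6 h before pin-tool compound addition, then exposed 17.5 hours at 37 C.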
In general terms: Quantitative high-throughput screening tests each substance at several concentrations.

Assay [2] addresses Luciferin 4-monooxygenase (Photinus pyralis) (UniProt P08659). As to the kind of experiment: qHTS assay to identify small molecule inhibitors of firefly luciferase (AID 1224835). Note: nearly all actives have a fitted effect of over 25% in size. Note: potency is the fitted concentration of half-maximal effect. Summed up: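 Quantitative HTS format; KM concentrations of both substrates. Purified P. pyralis FLuc activity quantified from luminescence images.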
Assay [3] can be described thus: qHTS assay to identify small molecule agonists of the constitutive androstane receptor (CAR) signaling pathway - cell viability counter screen (AID 1224836). Note: nearly all actives have a fitted effect of over 45% in size. Put shortly: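 HepG2 cells stably carrying hCAR and a CYP2B6-2.2kb reporter were plated 4 h, then given compounds at 15 concentrations plus PK11195 (final 0.75 uM). After 23 h at 37 C, viability was read by CellTiter-Fluor fluorescence.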

Assay [4] can be described thus: qHTS assay to identify small molecule antagonists of the constitutive androstane receptor (CAR) signaling pathway - cell viability counter screen (AID 1224837). Note: nearly all actives have a fitted effect of over 45% in size. Put shortly: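 Cytotoxicity counter-screen: CellTiter-Fluor fluorescence after 23 h compound exposure (15-point qHTS) in double-stable HepG2-CYP2B6-hCAR cells, with 50 nM CITCO added.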
Assay [5] deals with Nuclear receptor subfamily 1 group I member 3 (Homo sapiens) (UniProt Q14994). The assay can be described thus: qHTS assay to identify small molecule antagonists of the constitutive androstane receptor (CAR) signaling pathway (AID 1224838). Note: nearly all actives have a fitted effect of over 40% in size. Summed up: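 Antagonism measured as luciferase signal (ONE-Glo, 30 min, room temperature) in CAR-stimulated cells: HepG2-CYP2B6-hCAR double-stable line exposed 24 hr at 37 C to compound in a 15-point series plus 50 nM CITCO.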

For assay [6] the target is unchanged. The assay can be described thus: qHTS assay to identify small molecule agonists of the constitutive androstane receptor (CAR) signaling pathway (AID 1224839). Note: nearly all actives have a fitted effect of over 15% in size. Note: potency is the fitted concentration of half-maximal effect. Put shortly: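 HepG2 cells stably expressing hCAR and a CYP2B6-2.2kb luciferase reporter were treated with compounds at 15 concentrations plus 0.75 uM PK11195 (final) for 24 h at 37 C; luminescence was read after ONE-Glo addition.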

A short description of assay [7]: qHTS assay to identify small molecule antagonists of the estrogen related receptor signaling pathway with the pleiotropic PPARgamma coactivator (PGC) from Tox21 10K library - cell viability counter screen (AID 1224840; active = well fitted cell-killing curve with a large enough effect in the repeat runs, not every such curve was filed as active; note: nearly all actives have a fitted effect of over 40% in size). Put shortly: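 Counter-screen for cytotoxicity: after 17.5 h compound exposure at 37 C, CellTiter-Fluor reagent added to PGC/ERR cells for 30 min and fluorescence read. Cells were seeded at 2,000 per well 6 h before dosing.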

A short description of assay [8]: qHTS assay to identify small molecule antagonists of the estrogen related receptor signaling pathway with the pleiotropic PPARgamma coactivator (PGC) from Tox21 10K library (AID 1224841; call rule not given here; note: actives are mostly falling curves and most rising ones were filed inactive; nearly all actives have a fitted effect of over 50% in size). Put shortly: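 Luminescence (One-Glo, 30 min at room temperature) after 18 h compound treatment at 37 C of PGC/ERR reporter cells plated at 2,000 cells/well and settled 6 h beforehand.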

The nature of assay [9]: qHTS assay to identify small molecule agonists of the estrogen related receptor signaling pathway with the pleiotropic PPARgamma coactivator (PGC) from Tox21 10K library (AID 1224842). Note: nearly all actives have a fitted effect of over 15% in size. Summed up:
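PGC/ERR reporter cells (NTP line) were seeded 2,000 per well, rested 6 h at 37 C/5% CO2, then pin-dosed with compounds in DMSO for 18 h at 37 C; luciferase read by One-Glo luminescence after 30 min at room temperature.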

Assay [10] has as its target Thyrotropin receptor (Homo sapiens) (UniProt P16473). The assay can be described thus: qHTS assay to identify small molecule agonists of the thyroid stimulating hormone receptor (TSHR) signaling pathway (AID 1224843; calls by dose curve; note: nearly all actives have a fitted effect of over 45% in size). Put shortly:
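Using 15 concentrations per compound in triplicate, cAMP production was monitored in TSHR-HEK293 cells after 30 min compound incubation at RT; HTRF reagents followed, with fluorescence intensity recorded after 1 h.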

A short description of assay [11]: qHTS assay to identify small molecule agonists of the hypoxia (HIF-1) signaling pathway - cell viability counter screen (AID 1224844; calls by dose curve; note: nearly all actives have a fitted effect of over 50% in size). Summed up: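 Cytotoxicity measured by CellTiter-Glo ATP luminescence in the wells also read for beta-lactamase signal. Cells were HRE-bla ME-180 (2,000/well, 0.5% dialyzed FBS), exposed to compounds for 17 h at 37C.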
The nature of assay [12]: qHTS assay to identify small molecule agonists of the hypoxia (HIF-1) signaling pathway (AID 1224846; active = well fitted activation curve with a large enough effect in the signal ratio in the repeat runs, not every such curve was filed as active; the % refers to the signal ratio). Put shortly:
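Compounds added to ME-180 cells carrying hypoxia-response-element beta-lactamase reporter (0.5% dialyzed FBS, 5 h preplating), 17 h at 37C; agonist activity detected by CCF4-AM B/G FRET read-out.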

The nature of assay [13]: qHTS assay to identify small molecule antagonists of the estrogen related receptor (ERR) signaling pathway from Tox21 library (AID 1224848). Note: nearly all actives have a fitted effect of over 50% in size. Put shortly:
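Tox21 10K compounds in DMSO tested for ERR pathway antagonism in NTP's ERR cell line; 18 h, 37 C exposure; ONE-Glo luminescence.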

Assay [14] is described as follows: qHTS assay to identify small molecule agonists of the estrogen related receptor (ERR) signaling pathway from Tox21 library (AID 1224849; calls by dose curve; note: nearly all actives have a fitted effect of over 15% in size). Particulars: ERR reporter cell line, ONE-Glo luciferase, 18 h; at 92.4 µM (top of the series) unless noted. Summed up: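 Luminescent agonist read-out (One-Glo, 30-minute room-temperature incubation) following 18-hour compound treatment at 37 C of the ERR cell line, which had been plated 6 hours before dosing.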

Assay [15] can be described thus: qHTS RealTime-Glo MT Cell Viability Assay in HepG2 cells - 24 hour (AID 1224867). Note: nearly all actives have a fitted effect of over 50% in size. Summed up:
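HepG2 cells were seeded at 600 cells/well together with NanoLuc luciferase and a cell-permeant prosubstrate, preincubated 5 h at 37 C/5% CO2, then pin-dosed with compounds in DMSO. Nonlytic luminescence from viable cells was read at each time point.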

A short description of assay [16]: qHTS RealTime-Glo MT Cell Viability Assay in HEK293 cells - 32 hour (AID 1224868). Summed up: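 HEK293 cells were seeded at 600 cells/well together with NanoLuc luciferase and cell-permeant prosubstrate, preincubated 5 h at 37 C/5% CO2, then given compound in DMSO by pintool. Luminescence from viable-cell prosubstrate reduction was read repeatedly over 40 h.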

The nature of assay [17]: A CellTox Green Cytotoxicity Assay to monitor cytotoxicity in HEK293 cells - 0 hour (AID 1224869). Note: nearly all actives have a fitted effect of over 50% in size. Summed up:
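Fluorescence from a DNA-binding dye excluded by viable cells was measured repeatedly in the same HEK293 wells (600 cells/well) during continuous compound exposure at 37 C. Each assay gives one read point: 0, 8, 16, 24, 32 or 40 h.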

Assay [18] in a line: qHTS assay to identify small molecule agonists of H2AX (AID 1224845; active = well fitted activation curve with a large enough effect in the signal ratio in the repeat runs, not every such curve was filed as active; the % refers to the signal ratio). Put shortly: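 Wild-type CHO-K1 cells plated overnight, then exposed 3 hr at 37C to compounds at 15 concentrations (0.76% DMSO). Lysed, then HTRF anti-pH2AX(S139)-cryptate/anti-H2AX-d2 detection after 24 hr at room temperature; emissions 665 and 620 nm.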
The nature of assay [19]: qHTS assay to identify small molecule agonists of H2AX - cell viability counter screen (AID 1224847; calls by dose curve; note: top concentration of the series differs between compounds; nearly all actives have a fitted effect of over 30% in size). Summed up:
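Wild-type CHO-K1 cells (10% FBS medium) were plated overnight at 37C, exposed to compounds at 15 concentrations for 3 hr at 37C (0.76% DMSO final), and viability was read as CellTiter-Glo luminescence after 30 min at room temperature.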

A number with no mark means an inactive call. Inconclusive results are not listed. The source made the active and inactive calls. Unless noted, calls come from the whole dose curve; as a rule, active = well fitted curve in the direction sought with a large enough effect in the repeat runs; inconclusive = weak or mixed curves; inactive = no such curve, though single readings can be large; an effect the other way counts as inactive or inconclusive.
% is set by controls: 0 for no effect and ±100 for the full control effect.

Luciferin 4-monooxygenase (Photinus pyralis), sequence (P08659 whole entry, looked up): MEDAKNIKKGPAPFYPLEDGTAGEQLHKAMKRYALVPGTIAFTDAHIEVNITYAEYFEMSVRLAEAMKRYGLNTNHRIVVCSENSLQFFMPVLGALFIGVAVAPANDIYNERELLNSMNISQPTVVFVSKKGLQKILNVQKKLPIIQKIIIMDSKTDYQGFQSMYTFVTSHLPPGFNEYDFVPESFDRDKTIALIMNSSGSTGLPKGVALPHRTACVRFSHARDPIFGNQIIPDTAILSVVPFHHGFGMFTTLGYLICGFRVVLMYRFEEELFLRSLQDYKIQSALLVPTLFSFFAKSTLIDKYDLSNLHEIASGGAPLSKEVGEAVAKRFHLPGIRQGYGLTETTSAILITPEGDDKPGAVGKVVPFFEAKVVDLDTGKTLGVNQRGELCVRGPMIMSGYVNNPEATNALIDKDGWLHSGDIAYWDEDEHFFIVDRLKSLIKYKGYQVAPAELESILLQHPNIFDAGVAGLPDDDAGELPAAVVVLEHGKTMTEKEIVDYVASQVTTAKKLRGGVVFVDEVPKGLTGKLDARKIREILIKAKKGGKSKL
Nuclear receptor subfamily 1 group I member 3 (Homo sapiens), sequence (Q14994 whole entry, looked up): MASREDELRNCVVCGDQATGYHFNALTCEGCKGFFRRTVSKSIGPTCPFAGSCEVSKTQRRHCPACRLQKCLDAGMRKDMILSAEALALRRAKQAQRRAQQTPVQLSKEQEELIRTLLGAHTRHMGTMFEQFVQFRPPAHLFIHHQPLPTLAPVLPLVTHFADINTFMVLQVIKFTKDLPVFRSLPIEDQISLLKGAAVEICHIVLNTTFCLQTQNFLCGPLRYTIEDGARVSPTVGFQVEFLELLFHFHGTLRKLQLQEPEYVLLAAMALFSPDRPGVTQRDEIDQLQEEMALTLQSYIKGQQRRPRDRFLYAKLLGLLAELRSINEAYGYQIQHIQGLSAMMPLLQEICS
Thyrotropin receptor (Homo sapiens), sequence (P16473 whole entry, looked up): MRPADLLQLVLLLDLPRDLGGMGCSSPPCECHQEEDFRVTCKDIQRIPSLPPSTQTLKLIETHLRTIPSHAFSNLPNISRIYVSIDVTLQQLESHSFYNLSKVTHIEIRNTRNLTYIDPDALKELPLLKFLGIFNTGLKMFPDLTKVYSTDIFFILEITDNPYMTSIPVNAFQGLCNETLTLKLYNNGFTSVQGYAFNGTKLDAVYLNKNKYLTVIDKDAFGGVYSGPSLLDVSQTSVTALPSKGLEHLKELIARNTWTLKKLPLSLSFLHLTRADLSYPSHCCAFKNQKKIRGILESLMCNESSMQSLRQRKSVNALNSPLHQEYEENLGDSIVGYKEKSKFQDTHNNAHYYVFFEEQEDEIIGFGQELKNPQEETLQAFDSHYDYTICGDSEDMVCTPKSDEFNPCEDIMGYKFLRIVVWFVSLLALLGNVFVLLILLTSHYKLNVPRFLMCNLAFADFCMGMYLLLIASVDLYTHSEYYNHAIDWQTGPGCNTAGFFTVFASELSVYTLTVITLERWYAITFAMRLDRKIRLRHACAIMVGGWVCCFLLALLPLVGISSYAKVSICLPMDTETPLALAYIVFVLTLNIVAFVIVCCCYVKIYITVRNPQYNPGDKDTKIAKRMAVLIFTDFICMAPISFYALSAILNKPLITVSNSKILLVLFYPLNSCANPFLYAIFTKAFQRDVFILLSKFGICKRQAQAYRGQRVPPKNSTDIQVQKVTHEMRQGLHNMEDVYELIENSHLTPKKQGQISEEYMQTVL

As for `CC(C)c1ccc(O)cc1`, the Potency entry in assay [1], in assay [2], in assay [3], in assay [4], in assay [5] and in assay [6] was “inactive” each time. In addition, the Potency entry in assay [7], in [8], in assay [9], in assay [10], in [11] and in assay [13] was “inactive” in each case. The Potency entry in assay [15] and in assay [16] was “inactive” each time. In addition, the outcome in assay [12] and in assay [17] was inactive. The activity change, positive = activation in [14] is -0.432%.

As to `C=CCC1(C(C)CC)C(=O)NC(=O)NC1=O` (stereo unspecified), the Potency result in [1], in assay [2], in assay [3], in assay [4], in assay [5] and in assay [6] was “inactive” in each case. In addition, the Potency result in assay [7], in assay [10], in [11], in [15] and in assay [16] was “inactive” in each case. Moreover, the call in assay [18], in assay [12] and in [17] was inactive.

Consider `NNCc1ccccc1`, for which the Potency result in assay [1], in assay [3], in assay [4], in assay [5], in assay [7] and in [10] was “inactive” each time. Further, the Potency result in assay [11], in assay [15] and in assay [16] was “inactive” in each case. In addition, the Potency in [2] was 10.2 µM (active); in assay [6], 62.3 µM (active). Further, the call in assay [18], in assay [12] and in assay [17] was inactive.

Turning to `COc1cc(CCN)cc(OC)c1OC`, the Potency result in [1], in assay [2], in assay [3], in assay [4], in assay [5] and in assay [6] was “inactive” in each case. The Potency result in assay [7], in [10], in [11], in assay [15] and in [16] was “inactive” each time. The call in assay [18], in [12] and in assay [17] was inactive.

Take `CS(=O)(=O)Cl`: the Potency entry in [1], in assay [2], in [3], in [4], in assay [5] and in assay [6] was “inactive” each time. The Potency result in assay [7], in assay [10], in assay [11], in [19], in assay [15] and in assay [16] was “inactive” throughout. Besides, the compound was classed as inactive in assay [18], in [12] and in assay [17].

Regarding `CCCCCCCCBr`, the Potency entry in [1], in assay [2], in assay [3], in assay [4], in [5] and in [6] was “inactive” each time. The Potency result in assay [7], in [10], in assay [11], in [19], in assay [15] and in [16] was “inactive” throughout. The outcome in [18], in assay [12] and in [17] was inactive.

For the compound `COP(=O)(O)OC`, the Potency entry in assay [1], in assay [2], in assay [3], in assay [4], in assay [5] and in assay [6] was “inactive” throughout. The Potency entry in assay [7], in assay [10], in assay [11], in assay [19], in assay [15] and in assay [16] was “inactive” each time. The call in [18] and in [17] was inactive.

In the case of `CCOC(=O)CCl`, the Potency result in [1], in assay [2], in [3], in [4], in [5] and in [6] was “inactive” each time. Besides, the Potency entry in assay [7], in assay [10], in assay [11], in [19], in assay [15] and in [16] was “inactive” each time. Also, the call in assay [18], in assay [12] and in assay [17] was inactive.

With `CC#Cc1cc(C)nc(Nc2ccccc2)n1`, the Potency entry in assay [1], in assay [3], in [4], in assay [5], in assay [7] and in assay [10] was “inactive” each time. In addition, the Potency result in assay [11], in assay [19] and in assay [15] was “inactive” in each case. The values for the Potency in [2] and in assay [6] were 39.9 µM (active) and 30.6 µM (active), respectively. Besides, the call in assay [18], in assay [12] and in assay [17] was inactive.

`O=C(Cl)C(Cl)Cl`: the Potency result in assay [1], in assay [2], in assay [3], in [4], in [5] and in assay [6] was “inactive” each time. Further, the Potency entry in assay [7], in [10], in assay [11], in assay [19], in assay [15] and in assay [16] was “inactive” throughout. In addition, the compound was called inactive in [18] and in assay [17].
